Data on 96 compounds can be found in PubChem BioAssay AID1376 (SRMLSC, 2008).

Hit rate of the full screen: of about 220,000 compounds, about 530 (0.24%) were called active. No stated cut-off is given here; in the data, active means inhibition above about 13%; inconclusive means no clear call, values can overlap the other calls; inactive means below that. Shown is part of a subset that was picked to be rich in actives. Results with a measured potency or affinity are listed apart.

The target in this assay is Bifunctional protein GlmU (Mycobacterium tuberculosis (strain ATCC 25618 / H37Rv)) (UniProt P9WMN3). In words: inhibition of mycobacterial GlmU enzyme – biochemical, glucosamine-1-phosphate acetyltransferase (AID 1376).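 Further: 0% = complete reaction with vehicle and 100% = reaction without substrate.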 Particulars: M. tuberculosis GlmU acetyltransferase enzyme assay; stronger effect = higher value;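 tested at 30 µM in the primary screen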.
Chain of Bifunctional protein GlmU (Mycobacterium tuberculosis (strain ATCC 25618 / H37Rv)) (P9WMN3 whole entry, looked up): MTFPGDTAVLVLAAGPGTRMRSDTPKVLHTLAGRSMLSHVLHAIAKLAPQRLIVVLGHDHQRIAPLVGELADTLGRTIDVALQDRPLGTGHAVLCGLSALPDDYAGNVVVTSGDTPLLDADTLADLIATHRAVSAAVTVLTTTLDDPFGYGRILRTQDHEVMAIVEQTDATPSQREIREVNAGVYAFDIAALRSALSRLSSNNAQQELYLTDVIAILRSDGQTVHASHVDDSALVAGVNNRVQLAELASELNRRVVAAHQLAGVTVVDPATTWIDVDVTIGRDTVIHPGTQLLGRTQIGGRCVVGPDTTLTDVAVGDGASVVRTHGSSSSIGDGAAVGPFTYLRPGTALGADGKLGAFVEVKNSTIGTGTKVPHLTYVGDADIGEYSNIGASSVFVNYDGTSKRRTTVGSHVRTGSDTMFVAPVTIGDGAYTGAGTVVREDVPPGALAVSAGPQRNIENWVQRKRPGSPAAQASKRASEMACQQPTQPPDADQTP
As usually defined, the inhibition is the drop in the measured response relative to a control, in per cent. Take `O=C1CC2(CCCCC2)Oc2ccc(Cl)cc21`: the inhibition was -3.86% (inactive).

With `N#C/C(=C\c1ccc[nH]1)C(=O)NCC1CCCO1` (stereo unspecified), the inhibition was 2.87% (inactive).

As to `O=c1[nH]c2ccccc2nc1NCCN1CCOCC1`, the inhibition is -0.64% (inactive).

Consider `NS(=O)(=O)c1ccc(NC(=O)CSc2nnc(COc3ccccc3Cl)n2C2CC2)cc1`, for which the inhibition is 13.3% (active).

On to `CCc1c(C)sc(NC(=O)OC)c1C(=O)N1CCOCC1`, for which the inhibition was 2.3% (inactive).

Take `CCN1CCN(c2cc3c(nn2)Oc2ccccc2N3C)CC1`: the inhibition is 0.59% (inactive).

Turning to `CCOc1cc2c(cc1C=O)OC(C)C2` (stereo unspecified), the inhibition was -3.18% (inactive).

Turning to `Cc1cc(C(F)F)n2ncc(C(=O)NCc3ccccc3)c2n1`, the inhibition was 1.36% (inactive).

Turning to `COc1ccc(S(=O)(=O)NC2CC(C)(C)NC(C)(C)C2)c(C)c1C`, the inhibition was 13.6% (active).

For `CN(C)c1nc(N/N=C\c2ccc(Cl)c([N+](=O)[O-])c2)nc(Nc2ccc(F)cc2)n1`, the inhibition was 3.5% (inactive).

For `Cc1nn(Cc2ccccc2)c(=O)n1N(C)c1ncc(C(F)(F)F)cc1Cl`, the inhibition is -3.42% (inactive).

In the case of `CC(=O)NCc1c(Cl)cccc1-n1cccc1`, the inhibition was -2.69% (inactive).

Take `CCn1c2ccccc2c2cc(/C=N/n3cn[nH]c3=S)ccc21`: the inhibition is 13% (active).

Take `O=C1C(Cl)=C(Nc2ccccc2O)C(=O)N1c1ccccc1`: the inhibition is 42.6% (active).

`CC(C)(Oc1ccc(CCNC(=O)c2ccc(-c3ccc(Cl)cc3)o2)cc1)C(=O)O`: the inhibition was 8.95% (inactive).

Regarding `C=CCN(CC=C)C(=O)Nc1cc(Cl)ccc1OC`, the inhibition is 6.87% (inactive).

For `O=C(Nc1cccc(C(F)(F)F)c1)c1ccco1`, the inhibition was -3.67% (inactive).

`CS(=O)(=O)N(CC(=O)Nc1ccc(F)cc1F)c1cccc([N+](=O)[O-])c1`: the inhibition is 14.6% (active).

Take `Cc1cccc(/C(N)=N/OC(=O)CCc2ccccc2)c1`: the inhibition is 3.83% (inactive).

Turning to `CC(CCc1ccccc1)NC(=O)C1CCCN(c2nnc(-n3cccc3)s2)C1` (stereo unspecified), the inhibition is 7.96% (inactive).

For the compound `N#Cc1c(N2CCCCC2)nc(N)c2c(N)nc(SCC(=O)O)cc12`, the inhibition was 13.1% (active).

As for `O=C(c1ccc2c(c1)OCCO2)N1CCN(c2ccc([N+](=O)[O-])cc2)CC1`, the inhibition was -4.31% (inactive).

Regarding `Cc1cc(C)n2nc(SCCC(=O)NCCc3ccccc3)nc2n1`, the inhibition was -3.62% (inactive).

On to `COc1ccc(C/C(C)=N/NC(=S)Nc2ccccc2F)cc1`, for which the inhibition is -0.55% (inactive).

Consider `O=C(NCC1CCCO1)c1nc2c(nnn2Cc2ccc(F)cc2)c(=O)[nH]1` (stereo unspecified), for which the inhibition was 13.4% (active).

Turning to `COc1ccc(C(=O)N2CCCC(c3nc(-c4cccs4)no3)C2)cc1` (stereo unspecified), the inhibition was -2.88% (inactive).

As to `NC(=O)CSc1nc(-c2ccccc2)nc2c1CCCC2`, the inhibition was -3.87% (inactive).

In the case of `COc1ccc(-c2ccc(OC)cc2C(=O)O)cc1`, the inhibition was 14.9% (active).

Turning to `COC(=O)c1ccccc1NC(=O)CSc1nnc(-c2cccnc2)n1C`, the inhibition is 3.07% (inactive).

`Cc1ccccc1/C=C1\SC(=S)N(/N=C/c2cc([N+](=O)[O-])ccc2O)C1=O`: the inhibition is -0.74% (inactive).

As for `COc1ccc2c(c1)CCc1c(C(=O)N3CCCCCC3)noc1-2`, the inhibition is 0.33% (inactive).

As for `COc1ccc(C(=O)Nc2ccc([N+](=O)[O-])cn2)c(OC)c1`, the inhibition was 0.14% (inactive).

Consider `CNC(=S)N/N=C/c1ccc(-c2cccc(C(=O)O)c2)o1`, for which the inhibition is 6.34% (inactive).

`Cc1c(Cl)c([N+](=O)[O-])nn1CCCC(=O)Nc1c(Cl)cccc1Cl`: the inhibition was 13.8% (active).

Turning to `CCc1nnc2n1N=C(c1ccc([N+](=O)[O-])cc1)CS2`, the inhibition was -0.05% (inactive).

For `CCC(C)(C(=O)NC1CCCC1)N(C)C(=O)c1ccccn1` (stereo unspecified), the inhibition is -5.14% (inactive).

With `CCN(CC)S(=O)(=O)c1ccc(NC(=O)COC(=O)c2ccc(-n3nc(C)cc3C)cc2)cc1`, the inhibition was 2.95% (inactive).

For the compound `C=CCOc1ccc(C2C(C(=O)c3cccs3)=C(O)C(=O)N2c2nnc(C)s2)cc1` (stereo unspecified), the inhibition is 15% (active).

Consider `CCCc1ccc(C(=O)NC(=O)c2ccccc2O)cc1`, for which the inhibition is 2.73% (inactive).

Turning to `COc1ccc(-c2ccc(-c3noc(-c4ccccc4)n3)c(OC)n2)cc1`, the inhibition was 6.47% (inactive).

For the compound `COc1ccc(F)cc1S(=O)(=O)Nc1ccc2c(c1)OCO2`, the inhibition is 14.9% (active).

In the case of `Cc1ccc([N+](=O)[O-])cc1N=Nc1c(-c2ccc([N+](=O)[O-])cc2)[nH]n(C(N)=S)c1=O`, the inhibition is 0.14% (inactive).

Turning to `Cc1cc(N2CCC(C(=O)NC3CCCCC3)CC2)nc(-c2ccccc2)n1`, the inhibition was 13.9% (active).

In the case of `O=C1N[C@@H](Cc2ccccc2)C(=O)N2[C@@H]1C[C@@]1(Br)c3ccccc3N(S(=O)(=O)c3ccccc3)[C@@H]21`, the inhibition is 3.3% (inactive).

For the compound `Cc1cc(C(=O)CSc2n[nH]c(N)n2)c(C)n1-c1ccc(F)cc1`, the inhibition is 13% (active).

Consider `Cn1c(=O)n(C)c2cc(NC(=O)c3ccccc3[N+](=O)[O-])c(Br)cc21`, for which the inhibition was -4.22% (inactive).

With `O=C(O)Cn1cc(/C=c2/sc3nc4ccccc4n3c2=O)c2ccccc21`, the inhibition was -3.15% (inactive).

With `Cc1ccc([N+](=O)[O-])cc1N(CC(=O)NCC1CCCO1)S(C)(=O)=O` (stereo unspecified), the inhibition was 1.08% (inactive).

With `Cc1cc(C)cc(C(=O)N2CCN=C2c2ccccc2)c1`, the inhibition was 13.7% (active).

For the compound `Clc1ccc(Cn2nc(-c3ccccc3)nc2-c2ccccc2)cc1`, the inhibition was 7.14% (inactive).

As for `COc1ccc(CCn2c(-c3cc([N+](=O)[O-])cc([N+](=O)[O-])c3)nc3nc4ccccc4nc32)cc1OC`, the inhibition was 1.37% (inactive).

On to `CCCCC(CC)C1OCC(CN2CCCCC2)O1` (stereo unspecified), for which the inhibition is 7.5% (inactive).

Consider `CN(C)c1ccc(/C=C2\C(=N)N3C(=NC2=O)Sc2cc(S(C)(=O)=O)ccc23)cc1`, for which the inhibition is -6.57% (inactive).

Turning to `CC(=O)Nc1ccc(/C=C(\C#N)C(=O)NC2CCCCC2C)cc1` (stereo unspecified), the inhibition is 3.98% (inactive).

As for `Cc1ccc(S(=O)(=O)N2CCN(c3ccccn3)CC2)cc1`, the inhibition was 3.12% (inactive).

In the case of `NC(=O)C1(N2CCCCC2)CCN(C(=S)Nc2cc(F)cc(F)c2)CC1`, the inhibition was 3.46% (inactive).

For `COc1ccc(/C=N/NC(=O)c2ccccc2O)cc1Cn1cc([N+](=O)[O-])cn1`, the inhibition is -1.22% (inactive).

On to `CCOC(=O)c1c(NC(=O)CN2CCCCC2)sc(CN(C)C)c1-c1ccccc1`, for which the inhibition was -2.86% (inactive).

As for `S=c1[nH]nc(-c2cccnc2)n1/N=C/C=C/c1ccco1`, the inhibition was 7.53% (inactive).

As for `CC(=O)Nc1ccc(OCC(O)CN2CCN(c3cccc(Cl)c3)CC2)cc1` (stereo unspecified), the inhibition is -0.54% (inactive).

In the case of `O=C1/C(=C\c2ccc(-c3ccccc3Cl)o2)SC(=S)N1CC1CCCO1` (stereo unspecified), the inhibition was 7.34% (inactive).

For the compound `O=C1NC(=O)N(c2ccc(Cl)cc2)C(=O)/C1=C\c1ccc(Sc2nc3ccccc3[nH]2)o1`, the inhibition is 12.5% (inactive).

With `CS(=O)(=O)N(CC(=O)Nc1c(F)cccc1F)c1cccc([N+](=O)[O-])c1`, the inhibition was 1.32% (inactive).

Consider `O=C(CN1CCN(c2ccc(Cl)cc2)CC1)NCc1ccccc1`, for which the inhibition was 1.83% (inactive).

As to `O=c1c2ccccc2n(Cc2ccccc2F)c(=O)n1Cc1ccccc1F`, the inhibition is 4.63% (inactive).

With `O=C(O)c1cccc(S(=O)(=O)N2CCN(C(c3ccccc3)c3ccccc3)CC2)c1`, the inhibition was -1.93% (inactive).

Take `CCn1c(C)nc2cc(C(=O)N/N=C/c3cccc(O)c3O)ccc21`: the inhibition is -2.26% (inactive).

For `CCOC(=O)c1cc(-c2ccc(/C=C3/C(=O)NC(=O)C(C#N)=C3C)o2)ccc1Cl`, the inhibition is -3.05% (inactive).

`O=C(Nc1ccc(F)cc1F)N1CCN(c2ncccn2)CC1`: the inhibition was 1.49% (inactive).

As for `O=C(Nc1ccc(N2CCN(C(=O)c3cccs3)CC2)cc1)c1cccnc1`, the inhibition was -0.33% (inactive).

`O=C1c2ccccc2C(=O)N1/N=C/c1ccc(O)c(O)c1O`: the inhibition was 10.8% (inactive).

`CC1CC(C)CN(C(=O)Cn2c(=O)n(CCCCC(=O)NCc3ccco3)c(=O)c3ccccc32)C1` (stereo unspecified): the inhibition is 4.18% (inactive).

On to `Cc1ccccc1Oc1ccc(NC(=O)C2CC=CCC2C(=O)O)cc1` (stereo unspecified), for which the inhibition is 3.98% (inactive).

Regarding `Cn1c(-c2ccc(Br)cc2)cnc1NCc1cccnc1`, the inhibition was -2.36% (inactive).

Regarding `CCOC(=O)C1CCN(c2cc(C)nc3cc(-c4cccc(F)c4)nn23)CC1`, the inhibition is 0.46% (inactive).

With `CC(C)N1CCc2c(sc(NC(=O)c3cc(-c4cccs4)nc4ccccc34)c2C(N)=O)C1`, the inhibition is -3.1% (inactive).

As to `CCOc1ccc(N2C(=O)c3cccnc3C2Nc2ccc(C)c(C)c2)cc1` (stereo unspecified), the inhibition was -5.6% (inactive).

On to `COc1ccccc1C1=NN(C2=NN=C(N)Cc3ncnn32)C(O)(C(F)(F)F)C1` (stereo unspecified), for which the inhibition is -7.53% (inactive).

Consider `O=C1N=C(N2CCOCC2)S/C1=C\c1ccc(-c2ccccc2Cl)o1`, for which the inhibition was 2.7% (inactive).

With `Nc1nonc1C(=O)N/N=C/c1ccc(-c2cccc([N+](=O)[O-])c2)o1`, the inhibition was 1.58% (inactive).

`COc1cccc(/C=N/n2c(-c3ccco3)nc3ccccc3c2=O)c1`: the inhibition is 12.8% (active).

On to `COCCCNc1nc(SCc2ccccc2)nc2sc3c(c12)CCC3`, for which the inhibition is 12.8% (active).

Regarding `CCOc1c(C#N)c(C#N)c2nc(C)cc(C)n12`, the inhibition is -3.28% (inactive).

With `O=c1/c(=C/c2ccccc2)sc2nnc(-c3cccs3)n12`, the inhibition is 0.67% (inactive).

Take `Cc1cc(C(=O)O)ccc1-c1ccc(/C=C2\NC(=O)N(Cc3ccccc3Cl)C2=O)o1`: the inhibition was 5.89% (inactive).

`O=S(=O)(c1ccc(-c2nc3ccccc3s2)cc1)N1CCCC1`: the inhibition was 2.5% (inactive).

For the compound `N#Cc1cccc(-n2nnnc2-c2ccc3c(c2)OCO3)c1`, the inhibition was 0.01% (inactive).

Consider `COc1cc2c(cc1O)C(SC)=NC(C)(C)C2`, for which the inhibition was 14.9% (active).

For `Cc1ccc(/C=C2\SC(=S)N(Cc3ccccc3)C2=O)o1`, the inhibition was -1.65% (inactive).

On to `CCC(c1c(C)[nH]oc1=O)c1c(C)[nH]oc1=O`, for which the inhibition is 13.4% (active).

Take `CC(C)CCN(CCC(C)C)C(=O)Cc1c(O)c2ccccc2[nH]c1=O`: the inhibition is -2.47% (inactive).

As to `Cc1c(Cl)cccc1-n1c(SCC(=O)N2CCC(C(=O)O)CC2)nnc1-c1ccncc1`, the inhibition is -2.06% (inactive).

`CSc1ccccc1NC(=O)Nc1cccc(Cl)c1`: the inhibition is 1% (inactive).

For the compound `Cc1cc(Cc2ccc(N)c(C)c2)ccc1N`, the inhibition is -3.87% (inactive).

Take `O=C(O)C(Cc1ccccc1)N1C(=O)/C(=C/c2cccs2)SC1=S` (stereo unspecified): the inhibition is 17.4% (active).

In the case of `O=c1cc(-c2ccccc2Cl)oc2cccc(O)c12`, the inhibition was 3.22% (inactive).
